The subject of assay [1] is Staphylococcus aureus. The settings on record: Concentration 32 ug.mL-1;; ASSAY_TEST Inhibition of Bacterial Growth; detection method Absorption (OD600); MEDIA CAMHB; plate type 384well; NBS; CORNING #3640; time 18 hr.
The test system of assay [2] is Escherichia coli. The settings on record: Concentration 32 ug.mL-1;; ASSAY_TEST Inhibition of Bacterial Growth; detection method Absorption (OD600); MEDIA CAMHB; plate type 384well; NBS; CORNING #3640; time 18 hr.

The values that follow come from ChEMBL document CHEMBL4513146, “CO-ADD screening of Karazin Kharkiv National University (Ukraine) compounds”.

Entries with a potency or affinity are not part of this list.

The term Inhibition denotes the change of the read-out against control, counted positive when it falls. On to `CCCc1nnc2c(=O)n(CC(=O)Nc3cccc(C#N)c3)c3ccccc3n12`, for which the Inhibition in assay [1] is 1.38%; in assay [2] it was -7.78%.

Take `Cc1cc(C)c(NC(=O)Cn2nc3c(N4CCN(c5ccccc5)CC4)nccn3c2=O)c(C)c1`: the figures for the Inhibition in assay [1] and in assay [2] were 13.62% and -0.55%, respectively.

In the case of `COc1cccc(CNC(=O)CSc2nnc3c4cc(-c5ccc(C)cc5)nn4ccn23)c1`, the figures for the Inhibition in assay [1] and in assay [2] were -18.93% and -18.15%, respectively.

Turning to `COC(=O)c1ccc(NC(=O)Cn2nc3c4cc(-c5ccc(Cl)cc5)nn4ccn3c2=O)cc1`, the Inhibition in assay [1] amounted to 1.97%; in assay [2], 4.04%.

Turning to `CCCc1nnc2c(=O)n(CC(=O)N3CCCc4ccccc43)c3ccccc3n12`, the Inhibition is 2.88% in assay [1] and -3.24% in assay [2].

Take `COc1cccc(-n2ccn3c(SCC(=O)c4cccc(Cl)c4)nnc3c2=O)c1`: the Inhibition in assay [1] was -1.54%; in assay [2] it was 0.66%.

With `O=c1c2nnc(-c3cccc([N+](=O)[O-])c3)n2ccn1-c1ccc(F)cc1`, the Inhibition in assay [1] is reported as 13.28%; in assay [2] it was -1.02%.

Regarding `CCc1nnc2c(SCC(=O)Nc3ccc(C(C)=O)cc3)nc3ccccc3n12`, the Inhibition in assay [1] is 4.71%; in assay [2], 4.62%.

For the compound `CCCc1nnc2c(=O)n(CC(=O)Nc3ccc(Br)cc3)c3ccccc3n12`, the Inhibition in assay [1] is 11.05%; in assay [2], 2.53%.

For `COc1cccc(-n2ccn3c(SCc4ccc(Cl)cc4)nnc3c2=O)c1`, the Inhibition in assay [1] is -2.27%; in assay [2], 1.4%.

As to `COc1cccc(NC(=O)Cn2nc3c(N4CCCC4)nccn3c2=O)c1`, the Inhibition was -2.28% in assay [1] and -3.58% in assay [2].

On to `COc1cc(NC(=O)Cn2nc3ccc(C(=O)NCc4ccccc4)cn3c2=O)cc(OC)c1OC`, for which the Inhibition in assay [1] is -6.97%; in assay [2] it was -8.69%.

As for `Cc1nnc2c(=O)n(CC(=O)Nc3ccc(Cl)cc3F)c3ccccc3n12`, the Inhibition was 7.03% in assay [1] and -1.92% in assay [2].

For `COc1ccc(Cl)cc1NC(=O)Cn1nc2ccc(Sc3ccccc3)nn2c1=O`, the Inhibition in assay [1] is -3.52%; in assay [2] it was -9.25%.

For the compound `Cc1ccccc1Oc1nc2ccccc2n2c(=O)n(CC(=O)NCc3ccc4c(c3)OCO4)nc12`, the Inhibition in assay [1] worked out at 13.3%; in assay [2], 0.04%.

For `CCCCOc1ccc(-c2cc3c4nnc(SCC(=O)Nc5cccc(C)c5C)n4ccn3n2)cc1`, the Inhibition in assay [1] was -5.45%; in assay [2] it was -19.34%.

On to `O=C(Cn1nc2c(Sc3ccccc3)nccn2c1=O)Nc1ccc2c(c1)OCCO2`, for which the Inhibition in assay [1] is on record as -4.66%; in assay [2] it was -0.55%.

Take `Cc1ccc(F)cc1NC(=O)CSc1nc2ccccc2n2c(C)nnc12`: the Inhibition in assay [1] amounted to 2.37%; in assay [2], 1.62%.

With `COc1cccc(-n2ccn3c(SCC(=O)c4c[nH]c5ccc(OC)cc45)nnc3c2=O)c1`, the Inhibition was 11.97% in assay [1] and -2.96% in assay [2].

As for `Cc1ccc(-n2ccn3c(=O)n(Cc4ccc(F)cc4)nc3c2=O)cc1C`, the figures for the Inhibition in assay [1] and in assay [2] were 10.94% and -2.15%, respectively.

Take `Cc1nnc2ccc(S(=O)(=O)N(Cc3ccccc3Cl)c3ccc(F)cc3)cn12`: the Inhibition is on record as -4.74% in assay [1] and -4.95% in assay [2].

On to `CCCN(C)c1nccn2c(=O)n(CC(=O)Nc3cccc(Cl)c3F)nc12`, for which the results for the Inhibition in assay [1] and in assay [2] were 4.66% and 0.13%, respectively.

With `CCOc1ccc(C(=O)Cn2nc3n(CCC(C)C)c(=O)c4sccc4n3c2=O)cc1`, the Inhibition in assay [1] is listed as 6.67%; in assay [2], 3.25%.

Consider `Cc1ccc2c(c1)N(C(=O)Cn1nc3ccc(Sc4ccccc4)nn3c1=O)CCO2`, for which the Inhibition in assay [1] is given as 5.63%; in assay [2] it was 2.06%.

Take `COc1cc(OC)c(NC(=O)Cn2nc3c(Sc4ccc(C)cc4C)nccn3c2=O)cc1Cl`: the Inhibition in assay [1] is -8.98%; in assay [2], -14.71%.

Turning to `Cc1ccccc1-c1noc(Cn2nc3ccc(-c4ccccc4)nn3c2=O)n1`, the Inhibition is recorded as -12.29% in assay [1] and -7.81% in assay [2].

Turning to `COc1ccc(CNC(=O)CSc2nnc3c4cc(-c5ccc(C)cc5)nn4ccn23)cc1OC`, the Inhibition in assay [1] is listed as 5.65%; in assay [2], -0.16%.

`COc1ccccc1-n1ccn2c(SCC(=O)Nc3ccc(C)cc3Cl)nnc2c1=O`: the Inhibition in assay [1] is 8.71%; in assay [2], -9.42%.

For the compound `CCCCN(CC)c1ccc2nnc(CCc3nc(-c4ccc5c(c4)OCO5)no3)n2n1`, the figures for the Inhibition in assay [1] and in assay [2] were -15.7% and 1.35%, respectively.

On to `O=c1c2sccc2n2c(=O)n(Cc3ccccc3F)nc2n1Cc1cccs1`, for which the Inhibition is recorded as -3.2% in assay [1] and -12.46% in assay [2].

`CCc1nnc2c(=O)n(CC(=O)Nc3cc(Cl)ccc3Cl)c3ccccc3n12`: the Inhibition is 1.29% in assay [1] and -5.86% in assay [2].

Turning to `COC(=O)c1ccccc1NC(=O)Cn1nc2c(Oc3ccc(C)cc3)nccn2c1=O`, the Inhibition in assay [1] is on record as -0.21%; in assay [2], -6.37%.

Take `O=C(Cn1nc2c(N3CCOCC3)nccn2c1=O)Nc1ccc(Cl)cc1F`: the Inhibition is 8.72% in assay [1] and 5.15% in assay [2].

Regarding `CC(C)CCNC(=O)Cn1nc2n(Cc3cccs3)c(=O)c3sccc3n2c1=O`, the figures for the Inhibition in assay [1] and in assay [2] were 3.31% and -5.47%, respectively.

For `COc1ccccc1NC(=O)Cn1nc2c(SC3CCCCC3)nccn2c1=O`, the Inhibition in assay [1] is listed as -13.71%; in assay [2], -14.54%.

Turning to `CC1CCN(C(=O)Cn2nc3n(Cc4cccs4)c(=O)c4sccc4n3c2=O)CC1`, the Inhibition in assay [1] is 3.66%; in assay [2], -8.96%.

With `Cc1cc(C)c(NC(=O)Cn2nc3n(C)c(=O)c4c(c(-c5ccccc5)cn4C)n3c2=O)c(C)c1`, the Inhibition in assay [1] was found to be 6.14%; in assay [2], 1.74%.

Consider `COc1ccc(-c2cc3c4nn(CC(=O)Nc5cc(C)cc(C)c5)c(=O)n4ccn3n2)cc1`, for which the Inhibition in assay [1] is 1.97%; in assay [2] it was 7.1%.

Take `COc1cccc(C(=O)CSc2nnc3c(=O)n(-c4ccc(F)cc4)ccn23)c1`: the Inhibition worked out at 4.06% in assay [1] and 2.2% in assay [2].

As to `CCOc1ccccc1NC(=O)Cn1nc2c(N3CCN(c4ccccc4C)CC3)nccn2c1=O`, the Inhibition is recorded as -2.13% in assay [1] and -13.69% in assay [2].

`COc1cccc(Oc2nccn3c(=O)n(CC(=O)Nc4ccc(C(C)C)cc4)nc23)c1`: the Inhibition in assay [1] is given as -2.58%; in assay [2], -7.16%.

As to `Cc1ccc(-c2cc3c4nn(CC(=O)Nc5ccc(C)c(Cl)c5)c(=O)n4ccn3n2)cc1C`, the Inhibition is -5.06% in assay [1] and -1.24% in assay [2].

Regarding `COC(=O)c1ccc(NC(=O)Cn2nc3ccc(S(=O)(=O)c4ccccc4)nn3c2=O)cc1`, the Inhibition is listed as -1.97% in assay [1] and -13.66% in assay [2].

Consider `COc1ccc(N(Cc2cccc(OC)c2)S(=O)(=O)c2ccc3nnc(C)n3c2)cc1`, for which the Inhibition in assay [1] is recorded as -9.05%; in assay [2], 0.15%.

As to `Cc1ccc(Nc2cc(C)n3c(=O)n(Cc4cc(=O)n5ccccc5n4)nc3n2)cc1F`, the Inhibition in assay [1] is 9.94%; in assay [2], -6.14%.

Consider `CC(C)c1nnc2c(SCC(=O)Nc3cccc(Cl)c3)nc3ccccc3n12`, for which the figures for the Inhibition in assay [1] and in assay [2] were 8.54% and 0%, respectively.

As to `COc1ccccc1N1CCN(C(=O)CSc2nnc3c(=O)n(-c4ccc(F)cc4)ccn23)CC1`, the results for the Inhibition in assay [1] and in assay [2] were 6.93% and 2.55%, respectively.

`COc1ccc(NC(=O)Cn2nc3cc(C)nc(Nc4ccc(F)c(C)c4)n3c2=O)cc1`: the figures for the Inhibition in assay [1] and in assay [2] were -1.45% and -6.2%, respectively.

In the case of `COc1ccc(Cn2nc3ccc(-c4ccccc4)nn3c2=O)cc1F`, the Inhibition stood at 20.86% in assay [1] and 2.33% in assay [2].

For the compound `O=S(=O)(c1ccc2nncn2c1)N(Cc1cccc(F)c1)c1ccc2c(c1)OCCO2`, the Inhibition is listed as 1.17% in assay [1] and -4.29% in assay [2].

Take `CC(C)c1nnc2c(SCC(=O)Nc3ccc(Br)cc3)nc3ccccc3n12`: the Inhibition amounted to 1.25% in assay [1] and 1.75% in assay [2].

For the compound `CC(C)c1nnc2c(SCC(=O)Nc3ccc(F)cc3F)nc3ccccc3n12`, the figures for the Inhibition in assay [1] and in assay [2] were 6.8% and 1.07%, respectively.

Consider `CC(C)Cn1c(=O)c2sccc2n2c(=O)n(CC(=O)NC(C)C)nc12`, for which the figures for the Inhibition in assay [1] and in assay [2] were -11.46% and 2.58%, respectively.

Turning to `COc1ccc(Cl)cc1NC(=O)CSc1nnc2c(=O)n(-c3ccc(C)c(C)c3)ccn12`, the Inhibition is 15.8% in assay [1] and -1.54% in assay [2].

For `COC(=O)c1ccc(CN(c2ccc(F)cc2)S(=O)(=O)c2cccn3c(C)nnc23)o1`, the results for the Inhibition in assay [1] and in assay [2] were 11.5% and -1.28%, respectively.

For the compound `COc1ccc(N(Cc2cccc(F)c2)S(=O)(=O)c2ccc3nnc(C)n3c2)cc1`, the Inhibition in assay [1] was -0.61%; in assay [2] it was -14.24%.

Take `CCc1cccc(NC(=O)Cn2c(=O)c3nnc(C(C)C)n3c3ccccc32)c1`: the Inhibition amounted to 12.07% in assay [1] and 8.67% in assay [2].

On to `CCOC(=O)c1ccccc1NC(=O)Cn1c(=O)c2nnc(C(C)C)n2c2ccccc21`, for which the Inhibition in assay [1] came to 9.86%; in assay [2], 0.49%.

As to `Cc1ccc(NC(=O)Cn2nc3c4cc(-c5ccc(C)c(C)c5)nn4ccn3c2=O)c(Cl)c1`, the values for the Inhibition in assay [1] and in assay [2] were 9.28% and -1.41%, respectively.

Consider `O=C(Cn1nc2ccc(-c3ccccc3)nn2c1=O)Nc1cccc(Cl)c1`, for which the Inhibition in assay [1] is -4.62%; in assay [2], -11.73%.

On to `Cc1cc2nn(CC(=O)NCc3ccccc3)c(=O)n2c(-c2ccc(C(F)(F)F)cc2)n1`, for which the results for the Inhibition in assay [1] and in assay [2] were 13.36% and -8.01%, respectively.

As to `CCOC(=O)c1ccc(NC(=O)Cn2nc3ccc(S(=O)(=O)C(C)(C)C)nn3c2=O)cc1`, the results for the Inhibition in assay [1] and in assay [2] were 5.05% and -4.95%, respectively.

On to `CCCCn1c(=O)c2sccc2n2c(CCC(=O)NCCC34CC5CC(CC(C5)C3)C4)nnc12`, for which the Inhibition in assay [1] was 7.09%; in assay [2], 0.44%.

On to `O=C(CSc1nnc2ccc(C(=O)NCc3ccccc3)cn12)Nc1ccccc1Br`, for which the Inhibition is reported as 7.29% in assay [1] and -1.34% in assay [2].

As for `COc1ccc(CNC(=O)CCc2nnc3c4cc(-c5ccc(Cl)cc5)nn4ccn23)cc1OC`, the results for the Inhibition in assay [1] and in assay [2] were 3.74% and 1.66%, respectively.

Regarding `C=Cc1ccc(CN(c2ccc3c(c2)OCO3)S(=O)(=O)c2ccc3nncn3c2)cc1`, the results for the Inhibition in assay [1] and in assay [2] were 3.79% and -6.77%, respectively.

With `COc1ccc(CNC(=O)Cn2nc3c(Oc4cccc(C)c4C)nccn3c2=O)cc1`, the Inhibition in assay [1] is -12.87%; in assay [2], 0.86%.

`O=S(=O)(c1cccn2c(SCc3c(F)cccc3Cl)nnc12)N1CCCC1`: the Inhibition in assay [1] is 5.67%; in assay [2], 0.4%.

Take `Cc1ccc(NC(=O)CSc2nnc3ccc(C(=O)Nc4cccc(F)c4)cn23)cc1F`: the values for the Inhibition in assay [1] and in assay [2] were 14.43% and 0.35%, respectively.

As to `COc1cccc(-n2ccn3c(SCC(=O)NCc4ccco4)nnc3c2=O)c1`, the Inhibition in assay [1] is on record as 13.02%; in assay [2] it was -1.73%.

With `CCc1nnc2ccc(S(=O)(=O)N(Cc3cccc(OC)c3)c3cccc(F)c3)cn12`, the figures for the Inhibition in assay [1] and in assay [2] were -0.28% and -5.95%, respectively.
